# KB-3-1 cytotox: qHTS assay for MDR1-selective chemotherapeutics: Primary screen using the parental adenocarcinoma cell KB-3-1. Potency, µM (highest dose often 46.1 µM), actives largely listed as cytotoxic. hit rate 1.4% among 400,000. KB-3-1 viability, CellTiter-Glo ATP luminescence, 72 h. AID 1347075, 2019; further: nearly all actives have a fitted effect of over 60% in size
#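 Cytotoxicity in the drug-sensitive parental line KB-3-1 was scored as loss of CellTiter-Glo luminescence following 72 h incubation with compound. Values come from curve fitting of normalized concentration-response data.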
# KB-V1 cytotox: qHTS assay for MDR1-selective chemotherapeutics: Primary screen using the drug-selected MDR subline cells KB-V1; KB-V1 MDR cells viability, CellTiter-Glo, 72 h; Potency, µM (series often up to 46.1 µM), actives largely listed as cytotoxic; hit rate 3.4% among 400,000; further: nearly all actives have a fitted effect of over 60% in size
#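 Readout: CellTiter-Glo luminescence, 10 min after addition. Cells: KB-V1 MDR subline, 72 h at 37 degrees C with compound. Analysis: corrected, normalized data fitted to concentration-effect curves.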
# IL-1B inflam inh: qHTS for Inhibitors of Inflammasome Signaling: IL-1-beta AlphaLISA Primary Screen; hit rate 4.7% among 360,000; THP-1 LPS/ATP IL-1B secretion, AlphaLISA, 16 h; active compounds read low; AID 743279, 2014; activity change, % at 57.5 µM; in the data active means activity change below about -50%; inconclusive means mostly about -30% to -49%
#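 Secreted IL-1B measured by AlphaLISA bead assay after 16 h compound exposure of THP-1 cells; compounds (final up to 57.5 uM) added 1 h before LPS (250 ng/mL) and ATP (1.25 mM) stimulation; lower signal means less secretion.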
# SW480 rereplic: A quantitative high throughput screen for small molecules that induce DNA re-replication in SW480 colon adenocarcinoma cells. SW480 DNA re-replication, Hoechst DNA content imaging, 48 h. Potency, µM (titrated, usually from 46.1 µM), usual class: activators. hit rate 1.8% among 340,000. AID 624297, 2012; further: nearly all actives have a fitted effect of over 55% in size
#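 First, 250 cells per well were seeded. Next, compound or vehicle (23 nL) was pinned in, plates sat 48 hr at 37 C. Finally Hoechst was added for 40 min before fluorescence scanning.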
# MCF10A rerep: A quantitative high throughput screen for small molecules that induce DNA re-replication in MCF 10a normal breast cells; AID 624296, 2012; hit rate 2.9% among 350,000; MCF 10A DNA re-replication, Hoechst nuclear intensity, 48 h; Potency, µM (series often up to 46.1 µM), usual class: activators; further: nearly all actives have a fitted effect of over 50% in size
# A number is an active result; . = inactive; ? = inconclusive; / = no result shown; [ ] = dose if it differs, or a comment. Shown are actives, neighbours in structure and some others; about 9.9% of the full set was active somewhere. Unless noted, the call rests on the fitted dose curve; in most records, active means well fitted curve in the direction sought with a large enough effect; inconclusive means small, poorly fitted or top-dose-only effect, or another doubt; inactive means no such curve, though single readings can be large; an effect the other way counts as inactive or inconclusive.
SMILES,KB-3-1 cytotox,KB-V1 cytotox,IL-1B inflam inh,SW480 rereplic,MCF10A rerep
C=C[C@]1(C)C=C2C(=O)[C@@]3(O)OC(=O)[C@@]4(CCCC(C)(C)[C@H]34)[C@@]2(O)CC1,4.61µM,?,-113.4,/,/
COc1cccc(N2CCN(C(=O)c3cnn(-c4ccc(C)cc4C)c3C3CCN(C(=O)OC(C)(C)C)CC3)CC2)c1,.,.,/,/,/
COc1ccc(CCNC(=O)CSc2nc3[nH]ncc3c(=O)n2-c2ccc(C)c(Cl)c2)cc1OC,.,.,.,?,.
CN1\C(=C/C=C/C=C/C=[N+](C)C)C(C)(C)c2ccccc21,?,8.2µM,.,.,?
CC(C)n1c(CN(C)Cc2ccccc2)nc2c1c(=O)n(C)c(=O)n2C,.,?,.,.,?
CN1/C(=C\C=O)C(C)(C)c2ccccc21,.,.,.,.,.
O=C(NCc1cccnc1)/C(=C/c1ccc(Cl)cc1)NC(=O)c1ccccc1,.,.,.,.,.
CCc1cccc(C)c1NC(=O)CN(C)Cc1ccccc1F,?,21µM,.,.,.
Cc1ccc(CNC(=O)c2cc(S(=O)(=O)N3CCCCCC3)cn2C)cc1,.,.,/,/,/
CCCCn1c(-c2csc(C(C)C)c2)n[nH]c1=S,.,23µM,.,.,.
CCC(C)NC(=O)CN(c1cc(Cl)cc(Cl)c1)S(C)(=O)=O (stereo not given),.,.,.,.,.
COc1ccc([C@@H]2CNC(=O)C2)cc1OC1CCCC1,/,/,/,.,.
O=C(c1ccc(-c2ccc([N+](=O)[O-])cc2)o1)N1CCCCCCC1,?,.,-54,.,12µM
Cc1onc(-c2ccccc2)c1C(=O)Nc1ccc(S(=O)(=O)NC(C)(C)C)cc1,.,.,.,.,.
COc1ccc(N2CCN(C(=O)c3oc4ccccc4c3NC(=O)Cc3cccc(OC)c3)CC2)cc1,.,?,.,.,.
CN1CCN(c2ncc3c(n2)CCN(Cc2ccccc2Cl)C3)CC1,.,.,/,/,/
CC(C)(C)OC(=O)N1CCC[C@H]1C(=O)N/N=C/c1cccc2nccnc12,.,.,.,.,.
Cc1ccc2c(c1)C(=O)CCN2,.,.,.,.,.
COc1cc2c(cc1OC)C(COc1ccc3c(C)cc(=O)oc3c1)N(C(=O)c1ccccc1F)CC2 (stereo not given),.,?,/,/,/
O=C(C[n+]1ccccc1)Nc1ccccc1,.,.,.,.,.
O=C1/C(=C/c2cccc(O)c2)SC(=S)N1CC1CCCO1 (stereo not given),.,.,?,?,.
O=C1C=C(c2ccc3[nH]ccc3c2)C[C@@H](c2ccc(Cl)cc2)C1,.,.,.,.,10µM
COc1ccc(-c2cc(C(=O)NN)[nH]n2)cc1OC,.,.,.,?,?
CN(C)CCN(C(=O)c1ccccc1Cl)c1nc2c(Cl)cccc2s1,.,23µM,-69,?,?
O=C(/C=C/[C@H]1O[C@@H](n2ccc(=O)[nH]c2=O)[C@H](O)[C@@H]1O)NCCN1CCOCC1,.,.,.,/,/
SMILES,KB-3-1 cytotox,KB-V1 cytotox,IL-1B inflam inh,SW480 rereplic,MCF10A rerep
CCCOc1ccc(Cn2c(=O)oc3ccc(C)cc32)cc1OC,.,12µM,.,.,.
CC(OC(=O)C1CCCCC1)C(=O)Nc1ccc(S(N)(=O)=O)cc1 (stereo not given),.,.,.,.,.
CN1CCN(C(CNC(=O)c2c(F)cccc2F)c2ccc3c(c2)OCO3)CC1 (stereo not given),.,.,/,/,/
CN(CC(=O)NCC(=O)Nc1ccc(F)cc1)C1CCS(=O)(=O)C1 (stereo not given),.,.,.,.,.
CCCCCCc1cc2cc(S(=O)(=O)c3ccc(Cl)cc3)c(=O)oc2cc1O,?,.,.,21µM,?
O=C(Nc1ccc(F)cc1F)C1CCCN(c2ncnc3c2nc2n3CCCCC2)C1 (stereo not given),.,.,-55,.,?
CC1(C(=O)NCc2ccncc2)Cc2c(-c3cccc(C(F)(F)F)c3)ccnc2O1 (stereo not given),.,.,.,/,/
Cc1ccc(-c2cn(-c3ccc(SC(F)F)cc3)c3[n+]2CCC3)cc1,2.06µM,.,?,.,.
Cc1ccc2nc(-c3ccc(NC(=O)C4CCCO4)cc3)[nH]c2c1 (stereo not given),.,9.2µM,.,.,.
Cc1cc(Nc2cc(Cl)cc(Cl)c2)nc(N)n1,.,?,.,.,.
CC(=O)Nc1ccccc1OCC(=O)NCC(F)(F)F,.,.,.,.,.
CCOC(=O)c1c(S(=O)(=O)N(C)C2CCCCC2)c(C)n(C)c1C,.,.,.,.,.
O=C(CN1C(=O)S/C(=C\c2ccccc2F)C1=O)Nc1ccccc1O,.,.,.,.,.
CCOC(=O)C1=C(C)NC2=C(C(=O)CC(c3cccs3)C2)C1c1cccs1 (stereo not given),5.8µM,15µM,?,?,20µM
CCOC(=O)c1ccccc1NC(=O)CSc1nc2[nH]ncc2c(=O)[nH]1,.,.,.,.,.
Cc1ccccc1NC(=O)CSc1nc2cc3c(cc2cc1C)CCC3,?,.,.,6.5µM,?
O=C(O)c1cc(N/N=C/c2ccc(-c3ccccc3)cc2)ccc1Cl,.,.,.,?,3.26µM
COc1ccc(C(=O)/C=C/c2ccc(N3CCCCC3)c([N+](=O)[O-])c2)cc1,?,?,-101,?,8.2µM
COc1cc(C(=O)NCCCNc2ccc([N+](=O)[O-])cc2)cc(OC)c1OC,.,21µM,.,.,.
O=c1cnn([C@@H]2O[C@H](CO)[C@@H](O)[C@H]2O)c(=O)[nH]1,?,4.1µM,.,.,.
Cc1ccc(NC(=O)CN(C)C(=O)Cc2c[nH]c3ccccc23)cc1,.,18µM,.,.,.
CC1CCc2c(sc3nc(SCC(=O)NCc4ccco4)nc(N)c23)C1 (stereo not given),?,13µM,.,.,?
CNC(=S)N(CCc1c(C)[nH]c2ccc(C)cc12)Cc1ccco1,.,.,.,.,?
O=C(Cn1ncc2ccsc2c1=O)N1CCN(c2ccc(Cl)cc2)CC1,?,21µM,/,/,/
Cc1ccc(S(=O)(=O)N2CCCCC2CCNC(=O)C(=O)NCc2ccccc2)cc1 (stereo not given),3.66µM,4.11µM,.,6.51µM,?
COC(=O)c1nn(-c2ccccc2)c(=O)cc1O,.,.,.,.,.
NC(N)=N/N=C/c1ccc2cccc(OCc3ccccc3)c2n1,16µM,.,-96,.[9.22 µM],?
O=C(COc1ccccc1C(=O)Nc1ccccc1)Nc1ccccc1-c1ccccc1,?,.,/,/,/
